Laboratory results published in PubChem BioAssay (Tox21).
Inconclusive results are not listed. A call without a number means that no potency is given here. Active and inactive are the calls of the source. Calls come from the whole dose curve; as a rule, active = well fitted activation curve with a large enough effect in the repeat runs; inconclusive = weak or mixed curves; inactive = flat fitted curve, though single readings scatter.

assay: A CellTox Green Cytotoxicity Assay to monitor cytotoxicity in HepG2 cells - 32 hour (AID 1224883); conditions: CellTox Green fluorescence; series mostly up to 76.8 µM; note: nearly all actives have a fitted effect of over 50% in size
Procedure, shortened: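 Read-out is fluorescence of a cyanine dye excluded from live cells that stains DNA of dead HepG2 cells, with signal proportional to cytotoxicity. Plates were read at 0, 8, 16, 24, 32 and 40 h after compound addition.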

| SMILES | Potency | cytotoxicity increase |
| --- | --- | --- |
| COc1nc(N)nc2nc[nH]c12 | inactive | – |
| OC1OCCOC1O (centres undefined) | inactive | – |
| CCCCCCC1(C)CCC(=O)O1 (centres undefined) | inactive | – |
| C#CCN[C@@H]1CCc2ccccc21 | inactive | – |
| CC(=O)OC1CCCCC1C(C)(C)C (centres undefined) | inactive | – |
| CCOc1cccc(N)c1 | inactive | – |
| CC1(C)Oc2ccc(C#N)cc2[C@@H](N2CCCC2=O)[C@@H]1O | inactive | – |
| COc1ccc(CCO)cc1 | inactive | – |
| C/C(CC(C)C)=N\O | inactive | – |
| [O-][n+]1cccc(/C(Cl)=N/OC[C@@H](O)CN2CCCCC2)c1 | inactive | – |
| CC(=O)OCC(=O)Nc1cc(C#N)cc(NC(=O)COC(C)=O)c1Cl | inactive | – |
| CNCCS(=O)(=O)O | inactive | – |
| CCC(=O)CC | inactive | – |
| CC(=O)O[C@@H]1CC2CCC1(C)C2(C)C (some centres undefined) | inactive | – |
| NCc1ccc(S(N)(=O)=O)cc1 | inactive | – |
| Cn1c(=O)c2[nH]c(Br)nc2n(C)c1=O | inactive | – |
| CCC[C@@H]1C[C@@H](C(=O)N[C@@H]([C@H]2O[C@H](SC)[C@H](O)[C@@H](O)[C@H]2O)[C@@H](C)O)N(C)C1 | inactive | – |
| O=Cc1cc2ccccc2o1 | inactive | – |
| Cc1c(N)cccc1Cl | inactive | – |

| SMILES | Potency | cytotoxicity increase |
| --- | --- | --- |
| Cc1ccccc1C(N)=O | inactive | – |
| O=C(Cn1ccnc1[N+](=O)[O-])NCc1ccccc1 | inactive | – |
| CC(C)=CCC/C(C)=C/COC=O | inactive | – |
| COC(=O)c1ccccc1C(=O)O | inactive | – |
| CCO | inactive | – |
| CC(C)OC(=O)CCC(=O)OC(C)C | inactive | – |
| CCOc1ccccc1OCC1CNCCO1 (centres undefined) | inactive | – |
| CCCCCCCCCCCCCCC(=O)NC(CO)CCCCCCCCCCCCCC (centres undefined) | inactive | – |
| O=C(CCCCC(=O)Nc1c(I)cc(I)c(C(=O)O)c1I)Nc1c(I)cc(I)c(C(=O)O)c1I | inactive | – |
| CC1(C)O[C@H]2CC(=O)OC[C@]23[C@H]2CC[C@@]4(C)[C@H](c5ccoc5)OC(=O)[C@H]5O[C@]54[C@]2(C)C(=O)C[C@@H]13 | inactive | – |
| CCCCCCCCCCCCCCCCCCOCCO | – | 1.19% [at 15.8 µM] (inactive) |
| CC1=C(C(=O)O)N2C(=O)[C@@H](NC(=O)[C@H](N)C3=CCC=CC3)[C@H]2SC1 | inactive | – |
| CC(=O)OC(C)=O | inactive | – |
| Cc1ccc(N)cc1S(=O)(=O)O | inactive | – |
| COC(=O)c1cccc(Cl)c1 | inactive | – |
| CC(=O)O[Si](C)(OC(C)=O)OC(C)=O | inactive | – |
| CC1(C)CC(OC(=O)CCCCCCCCC(=O)OC2CC(C)(C)NC(C)(C)C2)CC(C)(C)N1 | – | -10.5% [at 15.8 µM] (inactive) |
| CCOC(=O)CC1(C)OCC(C)O1 (centres undefined) | inactive | – |

assay: A CellTox Green Cytotoxicity Assay to monitor cytotoxicity in HEK293 cells - 8 hour (AID 1224884); conditions: CellTox Green fluorescence; series mostly up to 76.8 µM; note: nearly all actives have a fitted effect of over 35% in size
Procedure, shortened: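 Nonlytic real-time cytotoxicity: HEK293 + CellTox Green reagent plated, 5 h preincubation, pintool compound addition (23 nL in DMSO), 37 C for 40 h, fluorescence measured at successive time points.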

| SMILES | Potency | cytotoxicity increase |
| --- | --- | --- |
| COc1nc(N)nc2nc[nH]c12 | inactive | – |
| OC1OCCOC1O (centres undefined) | inactive | – |
| CCCCCCC1(C)CCC(=O)O1 (centres undefined) | inactive | – |
| C#CCN[C@@H]1CCc2ccccc21 | inactive | – |
| CC(=O)OC1CCCCC1C(C)(C)C (centres undefined) | inactive | – |
| CCOc1cccc(N)c1 | inactive | – |
| CC1(C)Oc2ccc(C#N)cc2[C@@H](N2CCCC2=O)[C@@H]1O | inactive | – |
| COc1ccc(CCO)cc1 | inactive | – |
| C/C(CC(C)C)=N\O | inactive | – |
| [O-][n+]1cccc(/C(Cl)=N/OC[C@@H](O)CN2CCCCC2)c1 | inactive | – |
| CC(=O)OCC(=O)Nc1cc(C#N)cc(NC(=O)COC(C)=O)c1Cl | inactive | – |
| CNCCS(=O)(=O)O | inactive | – |
| CCC(=O)CC | inactive | – |
| CC(=O)O[C@@H]1CC2CCC1(C)C2(C)C (some centres undefined) | inactive | – |
| NCc1ccc(S(N)(=O)=O)cc1 | inactive | – |
| Cn1c(=O)c2[nH]c(Br)nc2n(C)c1=O | inactive | – |
| CCC[C@@H]1C[C@@H](C(=O)N[C@@H]([C@H]2O[C@H](SC)[C@H](O)[C@@H](O)[C@H]2O)[C@@H](C)O)N(C)C1 | inactive | – |
| O=Cc1cc2ccccc2o1 | inactive | – |
| Cc1c(N)cccc1Cl | inactive | – |

| SMILES | Potency | cytotoxicity increase |
| --- | --- | --- |
| Cc1ccccc1C(N)=O | inactive | – |
| O=C(Cn1ccnc1[N+](=O)[O-])NCc1ccccc1 | inactive | – |
| CC(C)=CCC/C(C)=C/COC=O | inactive | – |
| COC(=O)c1ccccc1C(=O)O | inactive | – |
| CCO | inactive | – |
| CC(C)OC(=O)CCC(=O)OC(C)C | inactive | – |
| CCOc1ccccc1OCC1CNCCO1 (centres undefined) | inactive | – |
| CCCCCCCCCCCCCCC(=O)NC(CO)CCCCCCCCCCCCCC (centres undefined) | inactive | – |
| O=C(CCCCC(=O)Nc1c(I)cc(I)c(C(=O)O)c1I)Nc1c(I)cc(I)c(C(=O)O)c1I | inactive | – |
| CC1(C)O[C@H]2CC(=O)OC[C@]23[C@H]2CC[C@@]4(C)[C@H](c5ccoc5)OC(=O)[C@H]5O[C@]54[C@]2(C)C(=O)C[C@@H]13 | inactive | – |
| CCCCCCCCCCCCCCCCCCOCCO | – | -0.0989% [at 15.8 µM] (inactive) |
| CC1=C(C(=O)O)N2C(=O)[C@@H](NC(=O)[C@H](N)C3=CCC=CC3)[C@H]2SC1 | inactive | – |
| CC(=O)OC(C)=O | inactive | – |
| Cc1ccc(N)cc1S(=O)(=O)O | inactive | – |
| COC(=O)c1cccc(Cl)c1 | inactive | – |
| CC(=O)O[Si](C)(OC(C)=O)OC(C)=O | inactive | – |
| CC1(C)CC(OC(=O)CCCCCCCCC(=O)OC2CC(C)(C)NC(C)(C)C2)CC(C)(C)N1 | – | -2.02% [at 15.8 µM] (inactive) |
| CCOC(=O)CC1(C)OCC(C)O1 (centres undefined) | inactive | – |
